Compounds without any hit were thinned out: in the full panel of roughly 83,000, 20% have a hit.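 A percent growth of 40 corresponds to 60% growth inhibition; 0 means no net growth; -100 means all cells died. Active threshold: below 10.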 A number with no mark means an inactive call. Activity calls are given as the source filed them.

The subject of one test is MDA-MB-435 melanoma. Put plainly: NCI-60 one-dose screen, 48 h (100 = growth as untreated, 0 = no growth, -100 = all killed). The conditions noted are these: 10 µM unless noted.
Turning to `COc1cc(CN(c2ccc(C)cc2)C2OC(=O)c3ccccc32)cc(OC)c1OC` (stereo not drawn), the growth was -17.8% (active).

Take `COc1cc2c(c(OC)c1O)C(=O)C(OC)C(c1ccc(O)c(O)c1)O2` (stereo not drawn): the growth was -23.8% (active).

Regarding `ClCc1c(Cl)c(Cl)c(Cl)c(CCl)c1Cl`, the growth was 52.2%.

For the compound `Brc1ccsc1Br`, the growth was 113%.

Consider `CCCCSc1ncnc2c1ncn2C1CCCCO1` (stereo not drawn), for which the growth was 115%.

As to `Clc1ccc(-c2cnc3c(-c4ccnc(N5CCNCC5)c4)cnn3c2)cc1`, the growth is -51.1% (active).

As for `O=C1Nc2ccccc2/C1=C\c1nc(C2CCN(S(=O)(=O)c3ccc(F)cc3)CC2)n2ccccc12`, the growth was 70.8%.

For `COc1cc(/C=C/c2cc(/C=C/c3ccc(O)c(OC)c3)n(C(=O)Nc3ccc(F)c(Cl)c3)n2)ccc1O`, the growth was -25.9% (active).

In the case of `O=C(Nc1cccc(-n2ccc3c(NC(=O)c4ccccc4)nccc32)c1)c1ccc(N2CCOCC2)c(C(F)(F)F)c1`, the growth was 5.17% (active).

For the compound `CCOC(=O)c1cc(N)nc2ccccc12`, the growth was 108%.

As for `CCOC(=O)Cc1cc(Br)c(OCc2ccccc2)c(Br)c1`, the growth is 96.3%.

`CCOC(=O)C1C(=O)C=C(c2ccccc2)CC1c1sc(N(C)Cc2ccccc2)nc1Cl` (stereo not drawn): the growth was 96.2%.

`O=c1c2cc(Br)cc(Br)c2nc(-c2ccc(Cl)cc2)n1/N=C\c1ccccc1F`: the growth is 81.2%.

Take `CCN(CC)c1cc(C)c(Cc2c(OC)ccc3ccccc23)cc1C`: the growth is 104%.

`CCN(C(=O)CCl)C(C)(C)C(SSSC(c1ccc(Cl)cc1)C(C)(C)N(CC)C(=O)CCl)c1ccc(Cl)cc1` (stereo not drawn): the growth was 36.4%.

Consider `O=C(Nc1ccc(Br)cc1)c1ccc(Cl)c(Cl)c1`, for which the growth was 31.4%.

Regarding `COc1ccc2nc(C)cc(Sc3nc4ccccc4s3)c2c1`, the growth was 17.2%.

As for `C[C@@H]1N=C(c2ccc3ccccc3c2)Nc2nc3ccccn3c2C1=O`, the growth is -24.7% (active).

Turning to `CC(C)[C@@H]1C=C2CC[C@H]3[C@](C)(CN)CCC[C@]3(C)[C@H]2CC1`, the growth was -23% (active).

`O=C(Nc1ccc(-n2ccc3c(NC(=O)c4ccccc4)nccc32)cc1)c1ccc(N2CCOCC2)c(C(F)(F)F)c1`: the growth is 33.6%.

For `COc1ccc(CNc2c3ccccc3nc3ccccc23)cc1F`, the growth was 7.6% (active).

Regarding `Cc1cc(O)ccc1Sc1ccccc1[N+](=O)[O-]`, the growth was 57.7%.

With `O=C(C(=O)N1CCCC1)c1cn(CCCn2cc(C(=O)C(=O)N3CCCC3)c3cc(Br)ccc32)c2ccc(Br)cc12`, the growth is 74.3%.

For the compound `COc1cc(/C=N/NC(=O)Cn2c(-c3ccc(C)o3)nc3ccccc32)ccc1OCc1ccccc1`, the growth is 96.9%.

Consider `CCOCCNc1ccc(S(=O)(=O)c2ccc(N)cc2)cc1N`, for which the growth was 105%.

With `CC(C)(C)c1ccc(OC(=O)Nc2ccccc2)cc1`, the growth was 107%.

Regarding `CCOC(=O)c1cc(C(=O)OCC)c(C)nc1C`, the growth is 105%.

As to `Cc1ccc(OC2=C(C#N)C(=N)N3C(=NN2)Sc2c(C)ccc(C)c23)cc1`, the growth is 106%.

Turning to `COc1cccc(NC(=O)OC(C)C)c1`, the growth is 92.8%.

In the case of `CCCCCCCCCCCC1=NC(C)(C)CN1C(C)C`, the growth is 11.2%.

For the compound `O=C(Nc1ccccc1)c1cc2ccccc2s1`, the growth is 109%.

In the case of `CC(C)(C)[Si](C)(C)OC1[C@@H](CNC(N)=O)O[C@@H](n2cnc3c(NC(=O)Nc4ccccc4)ncnc32)[C@H]1O[Si](C)(C)C(C)(C)C` (stereo partly drawn), the growth was 53%.

As for `O/N=C/c1ccncc1`, the growth is 100%.

Consider `COc1ccc2nc3ccccc3c(NCc3ccc(C)cc3)c2c1`, for which the growth is 42.2%.

Take `C=C(C)[C@@H]1CC[C@]2(C(=O)NC(COC(=O)C(Cl)Cl)(COC(=O)C(Cl)Cl)COC(=O)C(Cl)Cl)CC[C@]3(C)[C@H](CC[C@@H]4[C@@]5(C)CC[C@H](OC(C)=O)C(C)(C)[C@@H]5CC[C@]43C)[C@@H]12`: the growth was 73.6%.

For `C#Cc1cccc(Nc2nc3cc([N+](=O)[O-])ccc3nc2Nc2ccc(O)cc2)c1`, the growth was 12.2%.

For the compound `N#CCCn1cnc2c(N)ncnc21`, the growth was 102%.

As for `O=C(CCl)N1c2ccccc2Oc2ccc3ccccc3c21`, the growth is -22.4% (active).

With `CC(C)c1ccc(-c2cnc3nonc3n2)cc1`, the growth was 23.7%.

The next test deals with SW-620 colon. The test is described as above. The note with it: 10 µM unless noted.
In the case of `COc1cc(CN(c2ccc(C)cc2)C2OC(=O)c3ccccc32)cc(OC)c1OC` (stereo not drawn), the growth was 36.2%.

In the case of `COc1cc2c(c(OC)c1O)C(=O)C(OC)C(c1ccc(O)c(O)c1)O2` (stereo not drawn), the growth was 22.6%.

Regarding `ClCc1c(Cl)c(Cl)c(Cl)c(CCl)c1Cl`, the growth is -82.2% (active).

Regarding `Brc1ccsc1Br`, the growth is 111%.

As for `CCCCSc1ncnc2c1ncn2C1CCCCO1` (stereo not drawn), the growth was 107%.

As to `Clc1ccc(-c2cnc3c(-c4ccnc(N5CCNCC5)c4)cnn3c2)cc1`, the growth was -50.4% (active).

In the case of `O=C1Nc2ccccc2/C1=C\c1nc(C2CCN(S(=O)(=O)c3ccc(F)cc3)CC2)n2ccccc12`, the growth was 82.8%.

Turning to `COc1cc(/C=C/c2cc(/C=C/c3ccc(O)c(OC)c3)n(C(=O)Nc3ccc(F)c(Cl)c3)n2)ccc1O`, the growth was 2.03% (active).

As for `O=C(Nc1cccc(-n2ccc3c(NC(=O)c4ccccc4)nccc32)c1)c1ccc(N2CCOCC2)c(C(F)(F)F)c1`, the growth was 26.9%.

As to `CCOC(=O)c1cc(N)nc2ccccc12`, the growth was 91.8%.

For `CCOC(=O)Cc1cc(Br)c(OCc2ccccc2)c(Br)c1`, the growth is 113%.

In the case of `CCOC(=O)C1C(=O)C=C(c2ccccc2)CC1c1sc(N(C)Cc2ccccc2)nc1Cl` (stereo not drawn), the growth is 90.3%.

On to `O=c1c2cc(Br)cc(Br)c2nc(-c2ccc(Cl)cc2)n1/N=C\c1ccccc1F`, for which the growth is 82.5%.

Regarding `CCN(CC)c1cc(C)c(Cc2c(OC)ccc3ccccc23)cc1C`, the growth is 86.1%.

Turning to `CCN(C(=O)CCl)C(C)(C)C(SSSC(c1ccc(Cl)cc1)C(C)(C)N(CC)C(=O)CCl)c1ccc(Cl)cc1` (stereo not drawn), the growth is 72.6%.

On to `O=C(Nc1ccc(Br)cc1)c1ccc(Cl)c(Cl)c1`, for which the growth is 34.7%.

With `COc1ccc2nc(C)cc(Sc3nc4ccccc4s3)c2c1`, the growth was 31.3%.

As to `C[C@@H]1N=C(c2ccc3ccccc3c2)Nc2nc3ccccn3c2C1=O`, the growth was 26.3%.

On to `CC(C)[C@@H]1C=C2CC[C@H]3[C@](C)(CN)CCC[C@]3(C)[C@H]2CC1`, for which the growth was -65.8% (active).

For the compound `O=C(Nc1ccc(-n2ccc3c(NC(=O)c4ccccc4)nccc32)cc1)c1ccc(N2CCOCC2)c(C(F)(F)F)c1`, the growth was 30.5%.

Consider `COc1ccc(CNc2c3ccccc3nc3ccccc23)cc1F`, for which the growth is 16.6%.

Regarding `Cc1cc(O)ccc1Sc1ccccc1[N+](=O)[O-]`, the growth was 90.2%.

Consider `O=C(C(=O)N1CCCC1)c1cn(CCCn2cc(C(=O)C(=O)N3CCCC3)c3cc(Br)ccc32)c2ccc(Br)cc12`, for which the growth was 85.5%.

`COc1cc(/C=N/NC(=O)Cn2c(-c3ccc(C)o3)nc3ccccc32)ccc1OCc1ccccc1`: the growth was 89.9%.

For `CCOCCNc1ccc(S(=O)(=O)c2ccc(N)cc2)cc1N`, the growth was 102%.

With `CC(C)(C)c1ccc(OC(=O)Nc2ccccc2)cc1`, the growth is 106%.

In the case of `CCOC(=O)c1cc(C(=O)OCC)c(C)nc1C`, the growth is 110%.

As to `Cc1ccc(OC2=C(C#N)C(=N)N3C(=NN2)Sc2c(C)ccc(C)c23)cc1`, the growth was 102%.

`COc1cccc(NC(=O)OC(C)C)c1`: the growth was 96.6%.

Regarding `CCCCCCCCCCCC1=NC(C)(C)CN1C(C)C`, the growth is 47.8%.

In the case of `O=C(Nc1ccccc1)c1cc2ccccc2s1`, the growth is 101%.

Regarding `CC(C)(C)[Si](C)(C)OC1[C@@H](CNC(N)=O)O[C@@H](n2cnc3c(NC(=O)Nc4ccccc4)ncnc32)[C@H]1O[Si](C)(C)C(C)(C)C` (stereo partly drawn), the growth is 62%.

Consider `O/N=C/c1ccncc1`, for which the growth was 102%.

Consider `COc1ccc2nc3ccccc3c(NCc3ccc(C)cc3)c2c1`, for which the growth is 18.5%.

With `C=C(C)[C@@H]1CC[C@]2(C(=O)NC(COC(=O)C(Cl)Cl)(COC(=O)C(Cl)Cl)COC(=O)C(Cl)Cl)CC[C@]3(C)[C@H](CC[C@@H]4[C@@]5(C)CC[C@H](OC(C)=O)C(C)(C)[C@@H]5CC[C@]43C)[C@@H]12`, the growth was 62.1%.

In the case of `C#Cc1cccc(Nc2nc3cc([N+](=O)[O-])ccc3nc2Nc2ccc(O)cc2)c1`, the growth is -52.9% (active).

Turning to `N#CCCn1cnc2c(N)ncnc21`, the growth is 102%.

As to `O=C(CCl)N1c2ccccc2Oc2ccc3ccccc3c21`, the growth was -81.2% (active).

In the case of `CC(C)c1ccc(-c2cnc3nonc3n2)cc1`, the growth is 29.8%.

The values are drawn from PubChem BioAssay (NCI).
